High-throughput results deposited in PubChem by several laboratories.
PrP UTR inh: suppresses PrP 5' UTR mRNA reporter expression | cell-based PrP 5' UTR mRNA reporter, plate reader | inhibition, % (no concentration beside the values) | 340,000 tested, 0.35% active | AID 488862; in the data active means inhibition above about 52%
PrPC TRFRET: cell surface PrPC inhibition, primary TR-FRET screen; P04156; TR-FRET read-out; inhibition, % at 13.8 µM; 370,000 tested, 0.43% active; in the data active means inhibition above about 24%
PfHsp40 yeast: restores yeast growth despite PfHsp40 toxicity. 340,000 tested, 0.68% active. S. cerevisiae expressing PfHsp40, growth rescue, ATP luminescence. growth rescue, % at 12.5 µM; in the data active means growth rescue above about 28%, passing the limit was not always enough; inconclusive means no clear call, values can overlap the other calls;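 further: yeast W303a lacking pdr1 and pdr3 grown in galactose medium; growth measured after three days at 30 °C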
MazEF act: increases E. coli MazEF RNase cleavage of RNA. AID 504720. P0AE70. 350,000 tested, 0.32% active. activation, % at 20 µM. FAM/BHQ RNA-DNA oligo cleavage fluorescence, 5 h; in the data active means activation above about 50%
PriA SSB inh: K. pneumoniae PriA-SSBct interaction inhibition | AlphaScreen SSBct-PriA binding, biotinylated peptide | 430,000 tested, 0.6% active | inhibition, % at 33 µM | AID 1272365; in the data active means inhibition mostly above about 37%, no sharp cut-off; inactive means mostly below about 20%
PrPC confirm: cell surface PrPC inhibition, TR-FRET confirmation. shares compounds with PrPC TRFRET. cell surface PrPC level. inhibition, % at 13.8 µM. AID 743200. 1,500 tested, 65% active; in the data active means inhibition above about 25%
LD9 tox: counter-screen for PrPc inhibitors: cytotoxicity in LD9 cells | inhibition, % at 13.8 µM | luminescence viability | shares compounds with PrPC TRFRET | 1,500 tested, 29% active; in the data active means inhibition above about 9.5%
Each line names hits and unclear results; the compound was inactive in the other large screens (follow-up assays come after a bar, where shown). Only some compounds are listed: those with a hit (about 1.8% of all), similar ones and a draw of the others.

OC[C@H]1O[C@@H](c2nc3ccc(-c4nc(-c5ccc(Br)cc5)no4)cc3[nH]2)C[C@@H]1O	PrPC TRFRET 29.1 (no result: PrP UTR inh, PfHsp40 yeast, MazEF act, PriA SSB inh) | PrPC confirm inactive | LD9 tox inactive
CC(C)CC(=O)/C(=C/c1ccc(N(C)C)cc1)n1cncn1	none
COc1ccc(Nc2nnc(C)c3ccccc23)cc1C(N)=O	none
CC(=O)N1CCc2cc(Br)cc(S(=O)(=O)N3CCN(c4ccccn4)CC3)c21	none
O=C(O)CSc1nc(-c2ccccc2)nc2c1oc1ccccc12	none
CCCNC(=O)N1[C@H]2CC[C@@H]1C(C(=O)OC)=C(c1c(C)noc1C)C2	none
N#CCc1c(C#N)c(N)nc(N2CCN(S(=O)(=O)c3ccccc3F)CC2)c1C#N	PrPC TRFRET 31.1 | PrPC confirm inactive | LD9 tox 16.4
CCC(C(=O)OCC(=O)c1ccc2c(c1)NC(=O)CO2)c1ccccc1 (centres undefined)	none
COc1ccc(/C=N/NC(=O)c2ccccc2[N+](=O)[O-])cc1CN1CCc2cc(OC)c(OC)cc2C1C (centres undefined)	none (no result: PriA SSB inh)
CCOc1ccc2[nH]cc(C(=O)NCc3ccc(F)cc3)c(=O)c2c1	PrPC TRFRET 27 | PrPC confirm 27 | LD9 tox inactive
CCc1cc2c(=O)c(-c3ccc4c(c3)OCCO4)c(C)oc2cc1OS(C)(=O)=O	PrPC TRFRET 31 | PrPC confirm 40 | LD9 tox inactive
O=c1[nH]c(=S)[nH]c2c1CCCC2	none (no result: PrP UTR inh, PrPC TRFRET, PfHsp40 yeast, MazEF act)
COCC(C)N1CCC(n2nccc2NC(=O)c2ccc3c(c2)OCO3)CC1 (centres undefined)	none
O=C(NCCc1ccccn1)c1ccc(OC2CCN(CCc3ccccc3)CC2)cc1	PrPC TRFRET 45 | PrPC confirm inactive | LD9 tox inactive
COc1ccc(Nc2nnc(-c3ccc(O)cc3)c3ccccc23)cc1C(N)=O	PrPC TRFRET 94 | PrPC confirm 99 | LD9 tox inactive
S=c1nc(Cc2ccc(Cl)cc2)[nH]c2ccccc12	PrPC TRFRET 29.2 | PrPC confirm 59.8 | LD9 tox inactive
CN(/N=C/c1cc([N+](=O)[O-])ccc1O)c1ccccc1	none (no result: PriA SSB inh)
CC1CCc2cc(F)cc3c(O)c(C(=O)NCC4CCCO4)c(=O)n1c23 (centres undefined)	PrPC TRFRET 31, PfHsp40 yeast inconclusive | PrPC confirm 40 | LD9 tox inactive
COc1ccc(/C=N/NC(=O)CN2CCCCCCC2)c(C)c1C	none
Cc1cccc(C)c1-n1c(SCC(=O)N2CC(=O)Nc3ccccc32)nc2ccccc2c1=O	PrPC TRFRET 27 | PrPC confirm inactive | LD9 tox inactive
NS(=O)(=O)c1ccc(CCNC(=O)CCCn2c(=S)[nH]c3cc4c(cc3c2=O)OCO4)cc1	none (no result: PrP UTR inh, PrPC TRFRET, PfHsp40 yeast, MazEF act)
COC(=O)C1=CC(=O)C=C(OC)[C@@]12Oc1cc(C)cc(OC)c1C2=O	PrPC TRFRET 59 (no result: PrP UTR inh, PfHsp40 yeast, MazEF act, PriA SSB inh) | PrPC confirm inactive | LD9 tox 98
Cc1ccc(NC(=O)CSc2ncnc3ccccc23)cc1S(=O)(=O)N1CCCCCC1	PrPC TRFRET 67.3 | PrPC confirm 77.3 | LD9 tox inactive
CCN1/C(=C/C=C/C2=[N+](CC)c3ccccc3C2(C)C)C(C)(C)c2ccccc21	PrPC TRFRET 77 (no result: PrP UTR inh, PfHsp40 yeast, PriA SSB inh) | PrPC confirm 96 | LD9 tox 78
O=c1c2c([nH]c3ccccc13)CCCC2	none
Fc1ccc(-n2c(-c3cc(C4CC4)[nH]n3)n[nH]c2=S)cc1Cl	none
O=C(Nc1ccccc1)Nc1cc(OCC(F)(F)F)cc(OCC(F)(F)F)c1	PrPC TRFRET 38 | PrPC confirm 28 | LD9 tox 14
N/C(=N\OC(=O)COc1ccc2ccccc2c1Br)c1ccccn1	PrPC TRFRET 58.9 (no result: PriA SSB inh) | PrPC confirm 83.8 | LD9 tox inactive
COc1cccc(NC(=O)CNc2cc(S(=O)(=O)N3CCOCC3)ccc2N2CCCC2)c1	none
COc1ccc(C)cc1-n1nnnc1SCc1nc(N)nc(N(C)C)n1	none (no result: PrP UTR inh, PfHsp40 yeast, MazEF act, PriA SSB inh)
S=C1NC2=C(C(c3ccc(Br)cc3)N1)N1CCC2CC1 (centres undefined)	PrPC TRFRET 26 | PrPC confirm 25 | LD9 tox inactive
COc1ccc(-c2cc(-c3cc(C)ccc3O)[nH]n2)cc1	PfHsp40 yeast inconclusive
COc1ccc(C(CCN2CCCCC2)c2c(OC)cc(OC)c3c(-c4ccccc4)cc(=O)oc23)cc1 (centres undefined)	none
Cc1ccc(S(=O)(=O)N2CCCCC2)cc1NC(=O)CSc1ncnc2ccccc12	PrPC TRFRET 62.7 | PrPC confirm 71.1 | LD9 tox inactive
O=C(NC(CO)(CO)CO)c1coc(=O)c(Br)c1	PrPC TRFRET 45.8 | PrPC confirm inactive | LD9 tox inactive
O=C(c1cc(-c2cccnc2)nc2ccccc12)N1CCC2(CC1)OCCO2	none
Cn1c(=O)c2c(n(C)c1=O)=NC1(CCCCC1)N=2	none
CCc1c(C(=O)O)[nH]c2ccc(Br)cc12	PrPC TRFRET 76 | PrPC confirm 88 | LD9 tox inactive
O=C(Nc1scc(-c2ccccc2)c1C(=O)O)c1ccccc1F	none
CCOc1ccc(C(O)=C2C(=O)C(=O)N(c3cc(C)on3)C2c2ccccc2OC)cc1 (centres undefined)	none (no result: PrP UTR inh, PrPC TRFRET, PfHsp40 yeast, MazEF act)
Cc1nc(-c2ccc(S(=O)(=O)Nc3ccc(Br)cc3Cl)s2)cs1	PrPC TRFRET 37, PfHsp40 yeast 26 | PrPC confirm 53 | LD9 tox inactive
Cc1cc(NC(=O)c2ccccc2F)n(-c2nc(-c3cccs3)cs2)n1	none (no result: PrP UTR inh, PrPC TRFRET, PfHsp40 yeast, MazEF act)
CC(C)(C)OC(=O)N1CCC(N[C@@H](Cc2ccccc2)C(=O)NCCc2c[nH]c3ccccc23)(C(=O)NC2CCCCC2)CC1	PrPC TRFRET 27 (no result: PrP UTR inh, PfHsp40 yeast, MazEF act, PriA SSB inh) | PrPC confirm inactive | LD9 tox inactive
CCc1cccc(CC)c1NC(=O)CO/N=C(\C)c1cccs1	PrPC TRFRET 35 (no result: PriA SSB inh) | PrPC confirm 30 | LD9 tox inactive
O=C(/C=C/c1ccco1)Nc1scc(-c2ccccc2)c1C(=O)O	none
O=C(O)c1ccccc1SCc1csc(-c2ccccc2)n1	PrPC TRFRET 76 | PrPC confirm 60 | LD9 tox inactive
CC(C)c1nc(SCC(=O)N2CC(=O)Nc3ccccc32)c2ccccc2n1	PrPC TRFRET 80 | PrPC confirm 104 | LD9 tox inactive
CCc1cc(=O)oc2cc(OC(C)=O)cc(OC(C)=O)c12	PrPC TRFRET 47.4 | PrPC confirm 45.9 | LD9 tox inactive
CCc1ccccc1NC(=O)C1CCCN(S(=O)(=O)c2ccc3c(c2)CC(C)N3C(C)=O)C1 (centres undefined)	PrPC TRFRET 31 | PrPC confirm inactive | LD9 tox inactive
Cc1ccc(N(C(=O)c2snc(C(N)=O)c2N)C(C(=O)NCCC(C)C)c2ccco2)cc1 (centres undefined)	PrPC TRFRET 27 | PrPC confirm 34 | LD9 tox inactive
